# Results published in PubChem BioAssay.
# Activity calls are given as the source filed them. Cut-off read from the data, not from the text of the source: active = inhibition above about 30%; inactive = the rest.
# Test: growth suppression of yeast trafficking mutant, preliminary HTS, modulators of trafficking downstream of Golgi apparatus project, 1536-format plate, OD 615 nm (AID 637)
# Settings: yeast transport mutant growth, absorbance 615 nm, 18 h; active compounds read high
row,SMILES,inhibition
1,O=c1[nH]c2ccccc2nc1NCCN1CCOCC1,3.93% (inactive)
2,c1ccc(Nc2ccccc2Nc2ccccn2)nc1,5.08% (inactive)
3,COc1ccc(-n2c(COc3cccc(C)c3)nnc2SCC(=O)NCc2ccco2)cc1,-1.43% (inactive)
4,C=CCc1cc(C(=O)N2CCCCC2)ccc1O,8.2% (inactive)
5,CCCC(=O)Nc1ccc2oc(-c3cccnc3)nc2c1,10% (inactive)
6,Cc1ccccc1-n1c(=O)cc(N2CCN(C(=O)c3ccco3)CC2)[nH]c1=O,0.17% (inactive)
7,O=C(O)CN1C(=O)C2(OCCCO2)c2ccccc21,0.49% (inactive)
8,CC(C)(C)C(=O)/C=C(\N)c1ccccn1,-4.92% (inactive)
9,CCOC(=O)C1CCCN(c2c(N3CCN(c4ccccn4)CC3)c(=O)c2=O)C1 (stereo not given),-2.46% (inactive)
10,CC1CCN(S(=O)(=O)c2ccc(S(=O)(=O)NCC(=O)C(C)(C)C)cc2)CC1,-8.23% (inactive)
11,O=C(CSc1nnc2scc(-c3ccccc3)n12)N1CCN(Cc2ccccc2)CC1,-0.32% (inactive)
12,CC1(C)CNC(=O)CC(C)(C)N1O,0% (inactive)
13,Cc1cc(NC(=O)CCOc2ccccc2)no1,1% (inactive)
14,CCOc1ccc2cc(C#N)c(SCC(=O)N3CCCC3)nc2c1,-3.64% (inactive)
15,COc1cccc(Oc2cnc(N)nc2-c2ccc(OC)cc2O)c1,-5.5% (inactive)
16,CCOC(OCC)P(=O)(C(C)C)C(C)C,-5.08% (inactive)
17,O=C1C(C=NCCCn2ccnc2)=C(O)c2ccccc21,-1.75% (inactive)
18,CCCN(S(=O)(=O)c1ccc(OCC)cc1)S(=O)(=O)c1cccs1,-10.8% (inactive)
19,N#Cc1nc(COc2ccc(Br)cc2)oc1N1CCCC1,0.66% (inactive)
20,CCOC(=O)N1CCN(Cc2cc(=O)oc3ccc4ccccc4c23)CC1,2.86% (inactive)

row,SMILES,inhibition
1,COc1ccc(OC)c(C2C3=C(CCCC3=O)Nc3c2c(=O)n(C)c(=O)n3C)c1 (stereo not given),-0.33% (inactive)
2,CCOc1ccc(C2CC(=O)NC3=C2C(=O)CCC3)cc1Cl (stereo not given),0% (inactive)
3,COc1ccc2nc(NC(=O)c3ccoc3C)sc2c1,6.33% (inactive)
4,O=C(NCC(=O)N1CCC(N2CCCCC2)CC1)C1CCCCC1,-4.43% (inactive)
5,O=C(NCCN1CCOCC1)c1ccc2c(c1)N(Cc1ccccc1)C(=O)CS2,-0.32% (inactive)
6,CCC(c1nnnn1Cc1ccco1)N(CCc1ccccc1)Cc1cc2cccc(C)c2[nH]c1=O (stereo not given),-2.67% (inactive)
7,CC(C)=CCCC(C)N(C=O)C(C)CCC=C(C)C (stereo not given),-2.7% (inactive)
8,Cc1c(C(=O)NCc2cccnc2)oc2ccc(S(=O)(=O)N3CCCCC3)cc12,4.1% (inactive)
9,Cc1ccc(C(C)C)c(OCCn2c(=O)oc3ccccc32)c1,-3.83% (inactive)
10,CCn1nc(C(=O)OCC(=O)N2CCc3ccccc32)c2ccccc2c1=O,-11.2% (inactive)
11,COC(=O)c1cc(-c2c(C)oc3cc(O)ccc3c2=O)c(C)o1,-1.27% (inactive)
12,CCOC(=O)N1CCN(S(=O)(=O)c2ccc(OCC)c(C)c2)CC1,-3.17% (inactive)
13,CC1CC(=O)C2=C(C1)OC(N)=C(C#N)C2c1coc2ccccc2c1=O (stereo not given),2.26% (inactive)
14,COc1ccc(-c2nnc(SCCC(=O)O)n2-c2ccccc2)cc1,-0.49% (inactive)
15,CCCCn1c(SCC(=O)Nc2ccc(OC)cc2)nc2ccc(N3CCOCC3)cc2c1=O,0.16% (inactive)
16,CCOC(=O)c1cc2cc(F)ccc2nc1C,-5.9% (inactive)
17,Cc1nc2ccccn2c1C(=O)NCCCN1CCOCC1,4.59% (inactive)
18,Cc1cc(-c2ccccc2)c2c3c(cn2n1)c(=O)n(C)c(=O)n3C,0.33% (inactive)
19,CCOC(=O)N1CCC(O)(c2cc(C)c(C)cc2C)CC1,-5% (inactive)
20,O=C(C1CCCN(S(=O)(=O)c2cccnc2)C1)N1CCN(c2ccccn2)CC1 (stereo not given),-4% (inactive)
